{"source": "PubChem BioAssay AID2391", "about": "(Southern Research Specialized Biocontainment Screening …, 2010)", "note": "The campaign covered roughly 310,000 compounds. About 410 (0.13%) were called active. Inconclusive results (about 2%) are left out. A selection follows. Potency and affinity values are given separately. Unmarked numbers belong to inactive results. How the calls were made is not given here."}
{"assay": "inhibition of RSV-induced cytopathic effect – HEp-2 cells, primary 10 µM value included (AID 2391)", "conditions": "at 10 µM, stronger effect = higher value", "units": {"CPE inhibition": "%"}}
{"smiles": "CC(=O)Nc1ccc(NC(=O)CSc2ccc(-c3ccc4c(c3)OCO4)nn2)cc1", "CPE inhibition": 3.37}
{"smiles": "CCOC(=O)C1CCCN(c2c(Nc3ccc(C)c(C)c3)c(=O)c2=O)C1", "note": "(stereo not given)", "CPE inhibition": 1}
{"smiles": "COc1cccc(OCCCN2CCN(S(=O)(=O)c3ccc(NC(C)=O)cc3)CC2)c1", "CPE inhibition": 3.71}
{"smiles": "CCc1c(C(=O)Nc2cc(C)cc(C)c2)[nH]c(C)c1C(C)=O", "CPE inhibition": 2.64}
{"smiles": "COc1ccc(C(CNC(=O)COc2ccccc2)N2CCCCC2)cc1", "note": "(stereo not given)", "CPE inhibition": 0.71}
{"smiles": "COc1ccc(C(CNC(=O)Cc2ccccc2)N2CCCCC2)cc1", "note": "(stereo not given)", "CPE inhibition": -0.35}
{"smiles": "NC(=O)c1ccsc1NC(=O)COC(=O)c1nc(Cl)ccc1Cl", "CPE inhibition": -1.24}
{"smiles": "Oc1ccc(N2CCN(Cc3nc4ccccc4[nH]3)CC2)cc1", "CPE inhibition": 13.2}
{"smiles": "c1ccc(N2CCN(c3nc4ccccc4[nH]3)CC2)nc1", "CPE inhibition": -2.6}
{"smiles": "c1ccc2[nH]c(CN3CCCCCC3)nc2c1", "CPE inhibition": 0.95}
{"smiles": "COc1ccccc1N1CCN(Cc2nc3ccccc3[nH]2)CC1", "CPE inhibition": 1.74}
{"smiles": "COC(CNS(=O)(=O)c1cccc2nonc12)OC", "CPE inhibition": 3.28}
{"smiles": "CCN(CC(=O)Nc1c(F)cccc1F)C(=O)c1ccc(N2CCCCC2)c([N+](=O)[O-])c1", "CPE inhibition": 5.38}
{"smiles": "Cc1csc(NC(=O)c2ccc[nH]c2=O)n1", "CPE inhibition": 0.61}
{"smiles": "COc1ccc(OCCOC(=O)C(C)NS(=O)(=O)c2ccc(NC(C)=O)cc2)cc1", "note": "(stereo not given)", "CPE inhibition": 0.13}
{"smiles": "CCOC(=O)N1CCN(CC(=O)Nc2nc3ccc(OC)cc3s2)CC1", "CPE inhibition": 10.2}
{"smiles": "O=c1c2ccccc2nc(SCc2ccc([N+](=O)[O-])cc2)n1CCCO", "CPE inhibition": 4.2}
{"smiles": "CCn1c(SCC#N)nc2ccccc2c1=O", "CPE inhibition": 1.07}
{"smiles": "Cn1c(SCC#N)nc2ccccc2c1=O", "CPE inhibition": 2.04}
{"smiles": "CCC(Sc1nc2ccccc2c2nc3ccccc3n12)C(=O)NCc1ccco1", "note": "(stereo not given)", "CPE inhibition": -0.18}
{"smiles": "O=C(CSc1nc2ccccc2n1CC(=O)NCc1ccccc1)NCc1ccco1", "CPE inhibition": -0.09}
{"smiles": "Cc1cccc(C(=O)O/N=C/c2c(N3CCOCC3)n(C)c3ccccc23)c1", "CPE inhibition": -0.89}
{"smiles": "COC(=O)Cc1c(C)c2ccc(OC3CCCCC3=O)cc2oc1=O", "note": "(stereo not given)", "CPE inhibition": 6.9}
{"smiles": "CN(C)c1ccc(NC(=O)CSc2nc(C3CC3)nc3ccccc23)cc1", "CPE inhibition": 3.13}
{"smiles": "CCC(C)NC(=O)c1nc2c(nnn2Cc2ccccc2Cl)c(=O)[nH]1", "note": "(stereo not given)", "CPE inhibition": 1.33}
{"smiles": "CC1C2C(C)N(C)C(=O)N(C)C2N(C)C(=O)N1C", "note": "(stereo not given)", "CPE inhibition": 2.07}
{"smiles": "CCOc1ccc2nc(NS(=O)(=O)c3cccs3)sc2c1", "CPE inhibition": 1.43}
{"smiles": "CCOc1ccc2nc(NC(=O)C(NS(=O)(=O)c3cccs3)C(C)C)sc2c1", "note": "(stereo not given)", "CPE inhibition": 19.6}
{"smiles": "CC1(C(=O)Nc2nc3ccccc3s2)CC1(Br)Br", "note": "(stereo not given)", "CPE inhibition": 9.49}
{"smiles": "CCCC(=O)Nc1nc2ccc(OCC)cc2s1", "CPE inhibition": 2.67}
{"smiles": "C/C(=N/NS(C)(=O)=O)c1ccc2ccccc2c1", "CPE inhibition": -0.76}
{"smiles": "CC(C)C(=O)Nc1cccc(-c2cnc3ccccc3n2)c1", "CPE inhibition": -1.56}
{"smiles": "O=C(NNC(=O)C1CC1c1ccccc1)Nc1ccccc1", "note": "(stereo not given)", "CPE inhibition": 1.51}
{"smiles": "Cc1cc(N2CCOCC2)n2cc(-c3ccccc3)nc2n1", "CPE inhibition": 1.5}
{"smiles": "Cc1cc(N2CCN(c3ccccc3Cl)CC2)n2cc(-c3ccccc3)nc2n1", "CPE inhibition": 5.23}
{"smiles": "CCCC(=O)N/C(N)=N/c1nc(C)c2ccccc2n1", "CPE inhibition": 0.78}
{"smiles": "N#CCCn1cc(CNC2CCC(O)CC2)c2ccccc21", "note": "(stereo not given)", "CPE inhibition": 2.18}
{"smiles": "Cn1nc(SCC(=O)O)sc1=S", "CPE inhibition": -0.46}
{"smiles": "Cc1ccc2cc(CN(CC3CCCO3)C(=S)NCc3ccco3)c(=O)[nH]c2c1", "note": "(stereo not given)", "CPE inhibition": 1.42}
{"smiles": "Cc1ccc2cc(CN(Cc3ccco3)C(=S)NCC3CCCO3)c(=O)[nH]c2c1C", "note": "(stereo not given)", "CPE inhibition": 2}
{"smiles": "COc1ccc(C(=O)COC(=O)CCn2nnc(-c3cccs3)n2)cc1", "CPE inhibition": 1.36}
{"smiles": "NC(=O)C1CCN(c2ccc(C(F)(F)F)cc2[N+](=O)[O-])CC1", "CPE inhibition": 16.8}
{"smiles": "O=[N+]([O-])c1cc(C(F)(F)F)ccc1N1CCCC(O)C1", "note": "(stereo not given)", "CPE inhibition": 9.15}
{"smiles": "COCC1CCN(C(=O)C2CCC(=O)N(Cc3cccc(F)c3)C2)CC1", "note": "(stereo not given)", "CPE inhibition": 2.17}
{"smiles": "c1ccc2c(c1)nnn2Cc1nnc2sc(-c3ccncc3)nn12", "CPE inhibition": 1.65}
{"smiles": "c1cncc(-c2nn3c(Cn4cnc5ccccc54)nnc3s2)c1", "CPE inhibition": 15.6}
{"smiles": "c1csc(-c2nn3c(Cn4nnc5ccccc54)nnc3s2)c1", "CPE inhibition": 26.6}
{"smiles": "Clc1cccc(-c2nn3c(Cn4cnc5ccccc54)nnc3s2)c1", "CPE inhibition": 34}
{"smiles": "c1ccc2c(c1)ncn2Cc1nnc2sc(-c3ccncc3)nn12", "CPE inhibition": -0.84}
{"smiles": "c1ccc(Cc2nn3c(Cn4cnc5ccccc54)nnc3s2)cc1", "CPE inhibition": 5.56}
{"smiles": "Cc1ccc[n+](C(C)C(=O)Nc2ccc(C)c([N+](=O)[O-])c2)c1", "note": "(stereo not given)", "CPE inhibition": 0.22}
{"smiles": "COc1cccc(NC(=O)CNc2cc(S(=O)(=O)N3CCOCC3)ccc2N2CCCC2)c1", "CPE inhibition": -0.7}
{"smiles": "CC(C)(C)C(=O)NC(=S)NCCc1ccccc1", "CPE inhibition": 2.62}
{"smiles": "CC(C)(C)CC(=O)NC(=S)NCc1ccccc1", "CPE inhibition": 5.07}
{"smiles": "COc1ccc(/C(C)=N/OCC(=O)N=Nc2c(O)[nH]c3ccc(Br)cc23)cc1", "CPE inhibition": 4.9}
{"smiles": "O=C(Nc1ccc(F)cc1F)C1CC(=O)N(Cc2ccccc2)C1", "note": "(stereo not given)", "CPE inhibition": 0.74}
{"smiles": "CCc1c(C)nc2ncnn2c1N1CCC(C(=O)NCc2cccs2)CC1", "CPE inhibition": 11}
{"smiles": "O=C(NC(=S)NNC(=O)c1ccccc1O)c1cccc([N+](=O)[O-])c1", "CPE inhibition": 16.2}
{"smiles": "CCn1c(C2CC(=O)N(Cc3ccccc3)C2)nc2ccccc21", "note": "(stereo not given)", "CPE inhibition": 1.99}
{"smiles": "C=CCN1CC(c2nc3ccccc3n2CCOc2ccccc2)CC1=O", "note": "(stereo not given)", "CPE inhibition": 0.6}
{"smiles": "Cn1c(SCC(=O)NC2CCCC2)nnc1-c1ccncc1", "CPE inhibition": 0.88}
{"smiles": "COc1ccc(C(=O)Nc2cccc(C(=O)N3CCCCC3)c2)cc1", "CPE inhibition": 3.16}
{"smiles": "CCc1ccccc1Nc1nc(N)nc(COC(=O)c2c(C)noc2C)n1", "CPE inhibition": 3.24}
{"smiles": "Cc1ccccc1Nc1nc(N)nc(COC(=O)c2cccn2C)n1", "CPE inhibition": 4.72}
{"smiles": "Cc1cc(C)nc(-n2nc(C)c(Oc3ccccc3O)c2C)n1", "CPE inhibition": 1.29}
{"smiles": "Cc1nn(-c2ccccn2)c(C)c1Oc1ccccc1O", "CPE inhibition": 0.08}
{"smiles": "CCC(=O)c1ccc(OCC(=O)N(C)CC(=O)Nc2cccc(F)c2)cc1", "CPE inhibition": -0.9}
{"smiles": "CC(=O)Nc1ccc2c3c(cccc13)CC2", "CPE inhibition": 3.08}
{"smiles": "Cc1cccc(NC(=O)[C@H](Cc2c[nH]c3ccccc23)NC(=O)[C@@H]2Cc3ccccc3CN2)c1", "CPE inhibition": 3.9}
{"smiles": "COc1ccc(NC(=O)[C@H](Cc2c[nH]c3ccccc23)NC(=O)[C@@H]2Cc3ccccc3CN2)cc1", "CPE inhibition": 1.35}
{"smiles": "Cc1cc(N2CCOCC2)nc2ccc(NC(=O)CCC(=O)N3CCN(c4ccccc4F)CC3)cc12", "CPE inhibition": 13.8}
{"smiles": "CC(NC(=O)COc1ccc(Br)cc1)C(=O)O", "note": "(stereo not given)", "CPE inhibition": 0.8}
{"smiles": "CN1CCN(C2=NC(=O)/C(=C/c3ccccc3OS(=O)(=O)c3ccccc3)S2)CC1", "CPE inhibition": 1.12}
{"smiles": "O=C1N=C(N2CCOCC2)S/C1=C\\c1ccc(OS(=O)(=O)c2ccccc2)cc1", "CPE inhibition": 0.11}
{"smiles": "CC(=O)N1c2ccccc2N(Cc2ccc(C)cc2C)C(=O)C1(C)C", "CPE inhibition": 5.65}
{"smiles": "Cc1cc(C)nc(NC(=O)c2c(F)c(F)c(F)c(C(=O)Nc3cc(C)cc(C)n3)c2F)c1", "CPE inhibition": -2.23}
{"smiles": "CCn1cc(C(=O)NCc2ccco2)c(=O)c2cc(F)c(N3CCN(C(=O)c4ccco4)CC3)cc21", "CPE inhibition": 0.76}
{"smiles": "CCn1cc(C(=O)NCc2ccncc2)c(=O)c2cc(F)c(N3CCN(C(=O)c4ccco4)CC3)cc21", "CPE inhibition": 4.28}
{"smiles": "CCn1cc(C(=O)O)c(=O)c2cc(F)c(N3CCN(C(=S)NC(=O)c4ccccc4)CC3)cc21", "CPE inhibition": -1.03}
{"smiles": "CCC(=O)N1CCN(c2cc3c(cc2F)c(=O)c(C(=O)O)cn3CC)CC1", "CPE inhibition": 0.7}
{"smiles": "CCOc1ccccc1-c1nc(CN2CCCC2c2nccs2)c(C)o1", "note": "(stereo not given)", "CPE inhibition": 5.15}
{"smiles": "COc1ccccc1C1CCCN1Cc1nc(-c2cc3c(cc2Cl)OCO3)oc1C", "note": "(stereo not given)", "CPE inhibition": 1.45}
{"smiles": "COCc1ccc(CN2CCCC(CO)(Cc3ccccc3C)C2)o1", "note": "(stereo not given)", "CPE inhibition": -0.94}
{"smiles": "CCOC(=O)c1cnc(Cc2ccccc2)[nH]c1=O", "CPE inhibition": 1.25}
{"smiles": "N#Cc1nc(COc2ccccc2Cl)oc1N1CCCC1", "CPE inhibition": 40.5}
{"smiles": "Cc1c(C(=O)O)oc2ccc3c(c12)C(O)CC(C)(C)O3", "note": "(stereo not given)", "CPE inhibition": 1.72}
{"smiles": "O=C(O)c1cc(C2CC2)nn1-c1ccccc1", "CPE inhibition": -0.32}
{"smiles": "CCc1ccccc1NC(=O)CNC(=O)c1cc(C2CC2)nn1-c1ccccc1", "CPE inhibition": -0.83}
{"smiles": "CCc1ccccc1NC(=O)CN(C)C(=O)c1cc(C2CC2)nn1-c1ccccc1", "CPE inhibition": 0.49}
{"smiles": "CN(CC(=O)Nc1ccccc1Cl)C(=O)c1cc(C2CC2)nn1-c1ccccc1", "CPE inhibition": 1.34}
{"smiles": "CCN(CC(=O)Nc1c(F)cccc1F)C(=O)C1CCN(C(=O)Nc2ccccc2)CC1", "CPE inhibition": 0.36}
{"smiles": "O=C(NC1CCCC1)C1CC(=O)N(c2ccccc2)C1", "note": "(stereo not given)", "CPE inhibition": 1.22}
{"smiles": "CS(=O)(=O)c1ccc(C(=O)OCC(=O)Nc2cccc(S(=O)(=O)N3CCCC3)c2)cc1", "CPE inhibition": 1.77}
{"smiles": "O=C(CSc1nccn(-c2ccc(Br)cc2)c1=O)Nc1ccccc1F", "CPE inhibition": 0.04}
{"smiles": "CSc1nc(Oc2ccc(C)cc2)cc(C(F)(F)F)n1", "CPE inhibition": 0.19}
